Screening results: PubChem, National Center for Advancing Translational Sciences (NCATS)
In the library only some 9.2% were active in any assay of this set; here they are far more common.
SMN2 splice up – increases expression of the SMN2 splice variant; Potency, µM (series often up to 46.1 µM), inactives show at the highest dose activity change, positive = activation, actives largely listed as activators; HEK293 SMN2-luciferase splicing reporter, luminescence, 30-36 h; 210,000 compounds, 2.8% hits; AID 1458; further: % of control where 0% means no effect; nearly all actives have a fitted effect of over 55% in size
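HEK293 cells carry an SMN2 minigene-luciferase reporter in which exon 7 inclusion puts luciferase in frame. Cells were seeded at 2000 cells/well, attached for 10-12 hours, then exposed to compounds for 30-36 hours at 37C before ONE-Glo luminescence.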
Rab9 promoter act – activates the Rab9 promoter; 320,000 compounds, 2.8% hits; Potency, µM (doses to about 9.22 µM), for the others: top-dose activation, negative = inhibition, actives largely listed as activators; Huh7 Rab9 promoter-luciferase reporter, luminescence, 24 h; further: % of control where 0% means no effect; nearly all actives have a fitted effect of over 60% in size
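Huh7 reporter line, Rab9 promoter upstream of luciferase. Compound exposure 24 h at 37 °C in reduced-serum medium with 10% FBS. Read-out: luminescence.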
NPC1 prom act – activates the NPC1 promoter | Huh7 NPC1 promoter luciferase reporter, 24 h | Potency, µM (titrated, usually from 9.22 µM), for the others: top-dose activation, actives largely listed as activators | 320,000 compounds, 2.4% hits | AID 485313; further: % of control where 0% means no effect; nearly all actives have a fitted effect of over 60% in size
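Compounds in DMSO were transferred onto Huh7 NPC1-luciferase reporter cells pre-incubated 2 h; after 24 h at 37 °C, Amplite reagent was dispensed and luminescence recorded 10 min later.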
ELG1 DNA repair – blocks ELG1-dependent DNA repair in HEK293T cells; HEK293T ELG1-luciferase reporter, luminescence, 16 h; DNA damage induced by 5-fluorouridine; Potency, µM (highest dose often 46.1 µM), without a hit: top-dose activity change, negative = inhibition, actives largely listed as inhibitors; 330,000 compounds, 2.3% hits; further: on the % scale 0 is the no-effect control and ±100 the full control effect; nearly all actives have a fitted effect of over 55% in size
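5-Fluorouridine DNA damage + compound/DMSO, 2,000 cells/well, 16 h, 37 °C/5% CO2. ONE-Glo, 30 min RT, luminescence. Readout = decrease in reporter signal.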
ELG1 genotox – genotoxicity induction in ELG1-luciferase HEK293T cells. HEK293T ELG1-luciferase reporter, luminescence, 16 h. Potency, µM (highest dose often 46 µM), for the others: at the highest dose activity change, positive = activation, most hits filed as activators. 330,000 compounds, 1.3% hits. AID 504466; further: % of control where 0% means no effect; nearly all actives have a fitted effect of over 60% in size
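Luminescence read-out: rising ELG1-luciferase signal, reflecting elevated ELG1 protein under genetic stress, flags genotoxic compounds. Cells were treated for 16 hr at 37 °C before ONE-Glo detection.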
FLuc counter – counter-screen for miR-21 project: firefly luciferase inhibitors or activators; Potency, µM (titrated, usually from 57.5 µM), for the others: top-dose activity change, negative = inhibition, most hits filed as inhibitors; AID 588342; P08659; purified FLuc, Km substrates, luminescence inhibition; 360,000 compounds, 6.9% hits;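 further: plate controls were vehicle for no effect and reference inhibitor for full effect; nearly all actives have a fitted effect of over 55% in size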
Target sequence (P08659 whole entry, looked up): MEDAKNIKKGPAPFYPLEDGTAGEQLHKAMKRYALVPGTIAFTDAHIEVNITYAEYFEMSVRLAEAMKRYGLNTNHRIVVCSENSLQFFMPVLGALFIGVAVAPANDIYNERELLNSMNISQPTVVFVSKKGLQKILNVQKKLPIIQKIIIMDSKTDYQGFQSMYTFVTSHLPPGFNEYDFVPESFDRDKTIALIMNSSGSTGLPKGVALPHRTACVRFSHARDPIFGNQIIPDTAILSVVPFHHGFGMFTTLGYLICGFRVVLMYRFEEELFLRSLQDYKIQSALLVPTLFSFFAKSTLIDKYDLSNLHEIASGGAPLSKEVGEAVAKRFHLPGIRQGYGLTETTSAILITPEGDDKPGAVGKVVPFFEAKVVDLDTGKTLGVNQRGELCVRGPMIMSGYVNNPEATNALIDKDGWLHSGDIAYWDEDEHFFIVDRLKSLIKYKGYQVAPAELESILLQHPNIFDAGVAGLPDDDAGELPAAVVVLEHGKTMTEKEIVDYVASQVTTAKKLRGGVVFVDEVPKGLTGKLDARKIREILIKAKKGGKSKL
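Biochemical qHTS of compounds, final roughly 60 µM downward over six points, against 10 nM purified firefly luciferase using Km concentrations of substrates (10 uM D-luciferin, 10 uM ATP) in Tris acetate pH 7.5 buffer; luminescence output.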
An asterisk follows results filed as active; ? = inconclusive; nt = no result shown. The call rests on the fitted dose curve; in most records, active means well fitted curve in the direction sought with a large enough effect; inconclusive means small, poorly fitted or top-dose-only effect, or another doubt; inactive means no such curve, though single readings can be large; an effect the other way counts as inactive or inconclusive. Potency means the concentration at half of the fitted maximal effect.

SMILES | SMN2 splice up | Rab9 promoter act | NPC1 prom act | ELG1 DNA repair | ELG1 genotox | FLuc counter
O=C(Nc1ncc(Cc2cccc(Cl)c2Cl)s1)C1CCCO1 (stereo not given) | 16µM* | 3.5µM* | ? | ? | 16µM* | 11µM*
COc1ccccc1N1CCN(C(=O)c2ccc(-c3nc4ccccc4s3)o2)CC1 | nt | 24% | -3% | ? | -7% | 13µM*
Cc1cccc(Nc2nc(C)cc(C)n2)c1 | nt | -3% | -4% | 30% | -2% | -17%
CCOc1c(Cl)cc(CNc2ccc3[nH]c(=O)[nH]c3c2)cc1OC | -24% | nt | nt | nt | nt | -1%
Cc1cc(C(=O)Nc2ccc(N3CCCCC3)cc2)no1 | nt | 0.28µM* | 0.32µM* | ? | ? | 1.3µM*
CN(C)CCCOC(=O)c1sc2ccccc2c1Cl | nt | 0% | -8% | ? | 4% | 24µM*
CSc1nsc(SCC(=O)Nc2ccc(Cl)c(C(=O)O)c2)n1 | nt | -1% | 1% | -8% | -2% | -17%
Cn1cccc1/C=N/NC(=O)c1sc2cc(Cl)ccc2c1Cl | nt | 1% | -2% | 16% | 11% | 0%
COc1ccc2c(C)nc(Nc3nc(C)c(C)c(=O)[nH]3)nc2c1 | 3% | ? | ? | ? | ? | 9.5µM*
COc1cccc2c3c(c(C)nc12)CC(CO)O3 (stereo not given) | 5% | nt | nt | nt | nt | nt
CCCCOC(=O)Nc1ccc(C(=O)OC)cc1 | -2% | ? | ? | ? | ? | 12µM*
COc1ccccc1NC(=O)CSc1nnc(-c2cccc(Cl)c2)o1 | nt | nt | nt | nt | nt | -13%
O=C(/C=C/c1ccc2c(c1)OCO2)c1ccccc1 | 1% | nt | nt | nt | nt | nt
COc1ccc(N/N=C(\C#N)C(=N)N2CCOCC2)cc1 | 15% | 24% | 20% | ? | 18µM* | ?
COc1ccc(-c2cc(C(F)(F)F)n3nc(C(=O)N4CCCCC4)cc3n2)cc1 | -10% | -2% | 2% | -4% | -6% | ?
COCC(=O)N1CCC2(CCCN(Cc3cc(C(F)(F)F)cc(C(F)(F)F)c3)C2)CC1 | -5% | nt | nt | nt | nt | nt
Cn1nc(C(C)(C)C)cc1C(=O)NNC(=O)c1ccc(C(F)(F)F)cc1 | nt | -4% | -3% | 7.3µM* | -8% | -13%
O=C(Nc1cccc2ccccc12)c1cnccn1 | ? | 4% | -2% | ? | 21µM* | ?
COc1ccccc1CC(=O)N(CCC1=CCCCC1)c1c(N)n(Cc2ccccc2)c(=O)[nH]c1=O | nt | -1% | -3% | 12% | 1% | 0%
O=C(Nc1ccc(N2CCCC2)cc1)c1ccc2ccccc2c1 | 2.5µM* | 0.89µM* | ? | ? | ? | 1.3µM*
Cn1c(=O)n(/N=C/c2ccccc2)c2ccccc21 | ? | 17% | 27% | ? | 2% | 15µM*
Cc1cc(OCC(=O)NNC(=O)c2cccnc2)cc(C)c1Cl | nt | 0% | -2% | ? | 3% | -2%
O=C(O)Cn1cc(/C=C2/SC(=O)N(CC(=O)N3CCCCCC3)C2=O)c2ccccc21 | nt | -2% | -2% | 6% | 0% | ?
Fc1ccc(-c2nc3c(-c4ccc(Cl)cc4)cnn3cc2CCN2CCOCC2)cc1 | nt | -15% | -7% | 10% | 8% | -1%
CN(C)c1ccc(/C=C(/NC(=O)c2ccccc2)C(=O)NCCCn2ccnc2)cc1 | nt | -1% | -3% | 10% | 1% | 4.8µM*
Cc1ccc(-c2nc3n(n2)Cc2ccccc2-3)cc1 | 1.3µM* | 3.2µM* | 3.5µM* | ? | ? | 0.3µM*
COc1cc(OC)c(OC)cc1/C=C1\Oc2cc(OCC(=O)N3Cc4ccccc4C[C@H]3C(=O)O)ccc2C1=O | nt | -3% | 1% | 5% | 0% | ?
Cc1ccc2nc(-c3ccc(NS(=O)(=O)c4c(C)n(C)c(=O)n(C)c4=O)cc3)sc2c1 | nt | 2.8µM* | 3.2µM* | ? | 15% | 1.9µM*
